Laboratory results taken from PubChem BioAssay (NCI).
Compounds without any hit were thinned out: in the full panel of roughly 79,000, 15% have a hit. Rule as the data show it: active = growth inhibition above about 70%; inactive = the rest.

Key:
[1] = NCI Yeast Anticancer Drug Screen. Data for the rad50 strain (AID 155);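 also: 0% = growth of vehicle-only cultures of the same strain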; details: S. cerevisiae rad50 strain growth inhibition; at 50.0 µM; hits give high values
Outline: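 Yeast carrying a defined DNA repair defect were exposed to test compounds, and growth was compared with vehicle-treated controls to give percent inhibition.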

[2] = NCI Yeast Anticancer Drug Screen. Data for the mec2-1 strain (AID 157); details: S. cerevisiae mec2-1 strain, at 50.0 µM, hits give high values
Outline: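 Readout is yeast growth inhibition, normalised to vehicle-treated controls, in the mec2-1 strain exposed to compound.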

[3] = NCI Yeast Anticancer Drug Screen. Data for the sgs1 mgt1 strain (AID 161);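 also: 0% = growth of cultures given vehicle only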; details: S. cerevisiae sgs1 mgt1 strain, at 50.0 µM, hits give high values
Outline: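 Yeast cells carrying a defined DNA-repair defect were exposed to test compounds. Growth inhibition was measured relative to vehicle-treated controls.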

[4] = NCI Yeast Anticancer Drug Screen. Data for the cln2 rad14 strain (AID 165);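 also: 0% = growth equal to vehicle treated cultures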; details: S. cerevisiae cln2 rad14 strain, at 50.0 µM, hits give high values
Outline: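 Relative to vehicle controls, growth inhibition of compound-treated cln2 rad14 yeast was recorded.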

[5] = NCI Yeast Anticancer Drug Screen. Data for the bub3 strain (AID 167); details: S. cerevisiae bub3 mutant strain, at 50.0 µM, hits give high values
Outline: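 Compounds were applied to a genetically altered yeast strain carrying a cell-cycle control defect. Growth inhibition was scored against vehicle-treated controls.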

[6] = NCI Yeast Anticancer Drug Screen. Data for the mlh1 rad18 strain (AID 175); details: S. cerevisiae mlh1 rad18 strain growth inhibition; at 50.0 µM; hits give high values
Outline: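 Test agents were incubated with a yeast strain of defined genotype (DNA damage repair defect). Inhibition of growth was derived by comparison with vehicle-exposed cultures.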

Measured: growth inhibition

CCOC(=O)C1C(=O)CC1(C)C (stereo unspecified)
inactive: [1] 12.2% | [2] 6.9% | [3] 12.2% | [4] 36% | [5] 25.9% | [6] 21.8%

c1ccc(-c2cc(CNc3nc4ccccc4s3)on2)cc1
inactive: [1] 19.9% | [2] 10.7% | [3] 9.1% | [4] 5.45% | [5] -4.55% | [6] 9.75%

Cc1nc2c(=O)[nH]c(N)nc2[nH]c1=O
inactive: [1] -10% | [2] -4% | [3] -6.15% | [4] -30.4% | [5] -13.8% | [6] 2.3%

O=C(O)C1CCc2ccccc2C1 (stereo unspecified)
inactive: [1] 15.4% | [2] 4.05% | [3] 9.85% | [4] -0.45% | [5] -2.4% | [6] 2.95%

CC(=N/NC(=S)NCCN1CCCC1)/C(C)=N\NC(=S)NCCN1CCCC1
inactive: [1] 50.6% | [2] 4.95% | [3] 47.6% | [4] 10.6% | [5] 12.7% | [6] 35.1%

CC(=O)OC1C[C@H]2C(OC(=O)c3ccccc3)C3C4(OC(C)=O)COC4C[C@H](OC(C)=O)[C@@]3(C)C(OC(C)=O)[C@H](OC(C)=O)C(=C1C)C2(C)C (stereo partly specified)
inactive: [1] 41.2% | [2] 22.6% | [3] 31.7% | [4] 28.9% | [5] 26.4% | [6] 35.2%

Cc1ccc(NC(=O)CNc2ccc3c(c2)Cc2ccccc2-3)cc1
inactive: [1] -1.05% | [2] 14.6% | [3] 24.9% | [4] -37.5% | [5] 34.5% | [6] 27.2%

Cc1cccc2c1Oc1ccccc1C2N1C(=O)c2ccccc2C1=O (stereo unspecified)
inactive: [1] 6.65% | [2] 2.5% | [3] 4.9% | [4] 25.4% | [5] 9.95% | [6] 6.35%

CN(C)Cc1ccccc1C(=C(c1ccccc1)c1ccccc1)c1ccccc1
inactive: [1] -15.1% | [2] -4.65% | [3] -8% | [4] -23.6% | [5] -0.8% | [6] -10.9%

CC(=O)NC(C)C#N (stereo unspecified)
inactive: [1] -15.4% | [2] -14.1% | [3] -0.2% | [4] -4% | [5] -8.7% | [6] 5.55%

COC(=O)c1ccccc1NC(=O)c1ccccc1C(=O)O
inactive: [1] 6.4% | [2] 41% | [3] 35% | [4] -6.55% | [5] 28.5% | [6] 37.2%

Cc1cc(Sc2ccc(Cl)cc2)nc(Sc2ccc(Cl)cc2)c1C#N
inactive: [1] 7.6% | [2] -30.5% | [3] -27.9% | [4] -20.6% | [5] -10.7% | [6] -26.9%

NCC(=O)c1c[nH]c(=O)[nH]c1=O
inactive: [1] -8.85% | [2] -5.05% | [3] -12.2% | [4] -42.5% | [5] -10.3% | [6] 4.4%

CC(=O)NC(Cc1c[nH]c2ccccc12)C(=O)O (stereo unspecified)
inactive: [1] -21.4% | [2] -37.8% | [3] -30.6% | [4] -23.4% | [5] -35.8% | [6] -5.65%

Cc1cc(O)c2c(c1)C(=O)c1c(-c3ccc(O)c4c3C(=O)c3c(O)c(C)cc(O)c3C4=O)ccc(O)c1C2=O
inactive: [1] -30.7% | [2] -19.8% | [3] -17.1% | [4] 9.05% | [5] -26.8% | [6] -24.4%

Cc1ccc2c(=O)cc(-c3ccccc3)[nH]c2n1
inactive: [1] -48% | [2] -57% | [3] -42.1% | [4] 11.8% | [5] -59.1% | [6] -41.1%

O=c1[nH]c2cc(Cl)ccc2nc1/C(=N\Nc1ccccc1)C(O)c1ccc(Cl)c(Cl)c1 (stereo unspecified)
inactive: [1] 11.6% | [2] -4.8% | [3] -9.55% | [4] 24.4% | [5] 17.1% | [6] 19%

N#CC(C(=O)O)=C1CCCCCC1
inactive: [1] 2.4% | [2] -1% | [3] 3.7% | [4] -1.8% | [5] 5.5% | [6] -0.8%

CC(C)=CCOc1cc(NC(=S)c2ccsc2C)ccc1Cl
inactive: [1] -40.6% | [2] -24.6% | [3] -34.1% | [4] -22.4% | [5] -19.1% | [6] -36.3%

C=CCNC(=O)NCCCC(NC(C)=O)C(=O)NCc1ccccc1 (stereo unspecified)
inactive: [1] -20.9% | [2] -21.3% | [3] -14.7% | [4] 6.75% | [5] -22.3% | [6] -20.6%

CCOC(=O)c1c(C)c2c(n1C)CCC(C#N)C2=O (stereo unspecified)
inactive: [1] 9.3% | [2] 10.4% | [3] 9.8% | [4] 21.1% | [5] 9.05% | [6] 17.5%

NC(N)=NCCCCNCCCN=C(N)N
inactive: [1] -23.2% | [2] -42.8% | [3] 1.55% | [4] 3.35% | [5] -16.4% | [6] -15.7%

Cc1cc(NC(=O)C(=O)CC(=O)c2ccc(Cl)s2)no1
inactive: [1] -51.3% | [2] 4.95% | [3] -8.55% | [4] -56.4% | [5] -6.7% | [6] -2.6%

CCOC(=O)NC(=O)c1cn(C2OC(COC(=O)CCCCCCCCC(=O)OCC3OC(n4cc(C(=O)NC(=O)OCC)c(=O)[nH]c4=O)C4OC(C)(C)OC34)C3OC(C)(C)OC32)c(=O)[nH]c1=O (stereo unspecified)
inactive: [1] -42.9% | [2] -39.5% | [3] -27.9% | [4] 10.9% | [5] -16.1% | [6] -24.9%

CCOC(=O)C(c1ccccc1)c1ccccc1
inactive: [1] -11.4% | [2] -26.7% | [3] -17.6% | [4] -43.2% | [5] -12.8% | [6] -12.2%

CCOC(=O)NC(=O)CC#N
inactive: [1] -5.5% | [2] -29.8% | [3] 13.4% | [4] 5.05% | [5] -4.2% | [6] 10.7%

CCOC(=O)/C(C=Nc1c(C)n(C)n(-c2ccccc2)c1=O)=C(/C)O
inactive: [1] 19.7% | [2] 10.7% | [3] 11.7% | [4] 27.5% | [5] 10.8% | [6] 23.6%

CCOC(=O)c1nc2ccccc2nc1Nc1ccc(OC)c(OC)c1
inactive: [1] -30.2% | [2] -31.5% | [3] -15.9% | [4] -15.6% | [5] -16.6% | [6] -19.3%

Oc1c(O)c(Cc2ccccc2)c(Cc2ccccc2)c(Cc2ccccc2)c1Cc1ccccc1
inactive: [1] 40.7% | [2] -19.8% | [3] 23.3% | [4] -44.2% | [5] -7.15% | [6] 12.8%

C[C@H](C(O)CC(=O)C(C)(C)O)[C@H]1CC[C@@]2(C)[C@@H]3CC[C@H]4C(C)(C)[C@@H](OC5OC(COC6OC(CO)C(O)C(O)C6O)C(O)C(O)C5O)CC[C@]4(C)C3=CC[C@]12C (stereo partly specified)
inactive: [1] -12.7% | [2] -19.3% | [3] -20.2% | [4] -0.05% | [5] -23.4% | [6] -75.8%

COc1cc(C(C)S(=O)(=O)c2ccc(C)cc2)ccc1O (stereo unspecified)
inactive: [1] -2.95% | [2] -9.3% | [3] 8.65% | [4] 6.5% | [5] 3.2% | [6] 9.45%

COc1cc(C=O)ccc1OC(=O)Nc1cccc(Cl)c1C
inactive: [1] -0.55% | [2] 18.6% | [3] 15.8% | [4] 1.9% | [5] 37.2% | [6] 17.8%

CCCCCCCOc1ccc(/C=C\c2cc[n+](CCCCCCCC[n+]3ccc(/C=C\c4ccc(OCCCCCCC)cc4)cc3)cc2)cc1
inactive: [1] -22.4% | [2] -7.95% | [3] -14.2% | [4] 22.7% | [5] 8.1% | [6] 10.2%

Nc1n[nH]c(CCCCc2nc(N)n[nH]2)n1
inactive: [1] -23.2% | [2] -24.4% | [3] -2.55% | [4] -39.8% | [5] -4.25% | [6] -1.9%

CN=C(N)SCCCCCCSC(N)=NC
inactive: [1] -1.5% | [2] 0% | [3] 16.6% | [4] 26.1% | [5] -3.6% | [6] 4.15%

O=P(O)(O)c1ccc2c(c1)OCCOCCOCCOCCO2
inactive: [1] -41.9% | [2] -10.9% | [3] -29.5% | [4] -21.9% | [5] -24.4% | [6] -14.8%

O=C1CSCc2sccc21
inactive: [1] 37% | [2] 26.1% | [3] 6.55% | [4] -14.4% | [5] 17.3% | [6] 2.95%

CC(=O)NC(CCc1ccccc1)C(=O)O (stereo unspecified)
inactive: [1] 16.1% | [2] 32.4% | [3] 0.9% | [4] 24.9% | [5] 40.8% | [6] 13.8%

N#Cc1nc(CC(=O)/C=C/c2ccccc2)c(CC(=O)/C=C/c2ccccc2)nc1C#N
inactive: [1] 3.7% | [2] 13.7% | [3] 8.05% | [4] 16.3% | [5] 1.3% | [6] 21.3%

COC(=O)/C=C/c1ccc2c(c1)CCC2
inactive: [1] -35.5% | [2] -30.9% | [3] -13.8% | [4] 14.6% | [5] 31.7% | [6] -1.35%

CC(=O)Nc1nc(NC(C)=O)c2nc(C)cnc2n1
inactive: [1] 4.45% | [2] 20.6% | [3] -2.35% | [4] 24.4% | [5] 10.6% | [6] 25.2%
